Measurements taken from PubChem BioAssay.
The source made the active and inactive calls.

What was measured:
Albumin (Bos taurus) = Albumin (Bos taurus) (UniProt P02769); experiment: compounds binding labelled BSA control protein – biochemical, small-molecule microarray, Alexa647 label, 635/667 nm fluorescence, artefact control for SMM control protein annotation, profiling panel (AID 1118); conditions: BSA-A647 binding, fluorescence 635 nm, higher = more signal;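 further: score merges 667 nm emission intensity and signal-to-noise per printed compound spot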
[1] = probe aXIP binding to arrayed compounds – biochemical, NeuroSMM set, 635/667 nm fluorescence, primary screen (AID 1119); conditions: small-molecule microarray, higher = more signal, called active from +8 up or from −8 down;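 further: probe is the protein aXip251-270 applied at 1 µg/mL to compound-printed slides; binding of probe to printed compounds measured as 667 nm fluorescence plus signal to noise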
[2] = probe aNOTCH3 binding on compound microarray – biochemical, small-molecule microarray, 635/667 nm fluorescence, primary screen (AID 1120); conditions: higher = more signal;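 further: probe is a biotin-tagged antibody raised against NOTCH3 rather than NOTCH3 protein; score merges spot fluorescence near 667 nm with spot signal to noise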
[3] = probe aNOTCH2 binding on compound microarray – biochemical, small-molecule microarray, 635/667 nm fluorescence, primary screen (AID 1121); conditions: higher = more signal;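 further: score merges feature fluorescence read at 667 nm with its signal to noise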
[4] = target: Carbonic anhydrase 2 (Homo sapiens) (UniProt P00918); experiment: compounds binding carbonic anhydrase 2 – biochemical, small-molecule microarray, Alexa647-labelled CAII, profiling panel (AID 1122); conditions: CAII-A647 binding fluorescence, higher = more signal
[5] = COS7 lysate on small-molecule microarray, probe aHis, 635 nm (AID 1123); conditions: COS7 cell lysate, fluorescence, higher = more signal;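 further: z-score combines 667nm fluorescence intensity with signal-to-noise per printed compound spot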
[6] = probe aLAP1 signal on lysate-treated microarray – cell lysate, small-molecule microarray, COS7 lysate, primary screen (AID 1124); conditions: probe aLAP1, fluorescence, higher = more signal;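 further: lysate comes from COS7 cells expressing LAP1 and is applied at 0.3 µg/mL; score merges spot fluorescence near 667 nm with signal-to-noise over triplicate slides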
Sam68 (KHDRBS1) = experiment: compounds binding KHDRBS1 protein – biochemical, small-molecule microarray, 635 nm fluorescence, primary screen (AID 1125); conditions: higher = more signal;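 further: score merges 667 nm channel intensity with signal to noise over triplicate slides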
[7] = tested on: Chordin-like protein 2 (CHRDL2); experiment: compounds binding chordin-like 2 – biochemical, small-molecule microarray, 635 nm fluorescence, primary screen (AID 1126); conditions: fluorescence 635 nm, higher = more signal;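 further: printed compound slides probed with Chrdl2 protein at 4 µg/mL for 1 h at 4 C; score merges 667 nm emission intensity with signal to noise over three replicate slides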
[8] = target: Concanavalin-A (Canavalia ensiformis) (UniProt P02866); experiment: compounds binding concanavalin A lectin – biochemical, small-molecule microarray, Alexa647 label, 635 nm, artefact control for SMM control protein annotation, primary screen (AID 1127); conditions: ConA-A647 binding fluorescence, higher = more signal;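 further: z combines 667 nm emission intensity with signal-to-noise across three replicate slides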
Concanavalin-A (Canavalia ensiformis), sequence (P02866 whole entry, looked up): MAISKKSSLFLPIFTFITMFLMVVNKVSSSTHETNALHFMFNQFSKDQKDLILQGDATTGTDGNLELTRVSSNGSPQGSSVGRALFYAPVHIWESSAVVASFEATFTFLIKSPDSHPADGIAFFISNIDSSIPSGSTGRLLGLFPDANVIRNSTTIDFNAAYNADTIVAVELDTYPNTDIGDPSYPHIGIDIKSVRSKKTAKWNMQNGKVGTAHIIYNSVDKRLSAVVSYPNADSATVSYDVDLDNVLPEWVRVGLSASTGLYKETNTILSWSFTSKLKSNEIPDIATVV

Albumin (Bos taurus), sequence (P02769 whole entry, looked up): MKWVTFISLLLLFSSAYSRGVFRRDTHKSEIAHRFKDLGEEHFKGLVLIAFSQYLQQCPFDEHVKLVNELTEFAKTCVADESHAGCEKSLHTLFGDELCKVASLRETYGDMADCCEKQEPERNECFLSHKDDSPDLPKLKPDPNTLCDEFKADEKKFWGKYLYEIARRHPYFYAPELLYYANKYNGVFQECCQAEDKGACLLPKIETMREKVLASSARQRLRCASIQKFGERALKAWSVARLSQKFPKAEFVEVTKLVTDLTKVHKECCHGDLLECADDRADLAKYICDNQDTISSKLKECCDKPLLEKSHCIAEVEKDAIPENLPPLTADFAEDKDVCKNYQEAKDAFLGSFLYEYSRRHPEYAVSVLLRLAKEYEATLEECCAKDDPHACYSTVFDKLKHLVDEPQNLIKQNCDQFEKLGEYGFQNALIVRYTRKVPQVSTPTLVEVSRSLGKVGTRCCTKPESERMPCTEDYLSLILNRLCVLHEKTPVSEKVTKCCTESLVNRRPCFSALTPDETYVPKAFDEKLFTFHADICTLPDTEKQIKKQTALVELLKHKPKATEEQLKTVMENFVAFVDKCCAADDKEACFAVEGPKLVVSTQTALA

Row | Compound | composite z-score (Albumin (Bos taurus)) | composite Z-score [1] | composite z-score [2] | composite z-score [3] | composite z-score [4] | composite z-score [5] | composite z-score [6] | composite z-score (Sam68 (KHDRBS1)) | composite z-score [7] | composite z-score [8]
1 | CC(C)C[C@@H]1NC(=O)[C@H]2C[C@@H](C(=O)NCCCCCN)[C@@H](c3cccc(OCCO)c3)N2C1=O | 0.299 | 1.26 (inactive) | -0.495 | -0.146 | 0.695 | 1.27 | 1.16 | 0.166 | 0.292 | 0.661
2 | CCOC(=O)C1=CCN(S(=O)(=O)c2ccc(C)cc2)C1c1ccccc1 (stereo not given) | 1.02 | 0.728 (inactive) | 0.0836 | -0.0607 | 0.685 | 1.69 | 0.709 | 1.08 | 0.132 | 1.14
3 | CCOC(=O)C=Cc1cc(F)ccc1O | -0.0584 | -0.276 (inactive) | -0.0324 | -0.0995 | 0.384 | 0.149 | 0.0926 | 0.161 | 0.133 | 0.126
4 | CC(=O)N1CC(C(O)C2C=CC3C(=O)NC(=O)C3N2Nc2ccc(Cl)cc2Cl)c2ccccc21 (stereo not given) | 0.892 | 0.0413 (inactive) | -0.0077 | 0.108 | 0.693 | 2.36 | -0.0203 | 0.99 | 0.237 | 0.732
5 | COCCOC(=O)N1C(=O)[C@@]2(c3cc(C#CCNC(N)=O)ccc31)[C@H](c1ccc(OCCO)cc1)N1[C@H](c3ccccc3)[C@H](c3ccccc3)OC(=O)[C@H]1[C@@H]2C(N)=O | 0.319 | 0.658 (inactive) | 0.116 | -0.01 | 0.264 | 1.13 | 0.439 | 1.13 | 0.457 | 1.08
6 | NC(=O)N1C(=O)C2C(C1=O)C1C=C(CCCO)C2C(C2CC2)N1Cc1cccc(OC(F)(F)F)c1 (stereo not given) | 0.858 | 0.547 (inactive) | -0.349 | -0.179 | 0.653 | 0.518 | -0.0171 | 0.588 | -0.489 | 0.221
7 | CCOC(=O)C1=CC[C@@H](c2ccccc2)N(S(=O)(=O)c2ccc(C)cc2)[C@H]1c1cccc(OC)c1 | 0.909 | 1.15 (inactive) | 0.199 | 0.137 | 0.422 | 0.899 | 0.0214 | 1.06 | -0.0412 | 0.913
8 | COCCOC(=O)N1C(=O)[C@@]2(c3cc(C#Cc4ccc(OC)cc4)ccc31)[C@H](C(=O)NC[C@H](O)c1ccccc1)[C@H]1C(=O)O[C@H](c3ccccc3)[C@H](c3ccccc3)N1[C@@H]2c1ccc(OCCO)cc1 | 0.101 | -0.014 (inactive) | 0.0397 | -0.146 | 0.441 | 1.72 | 0.313 | 1.3 | 0.195 | 1.09
9 | COC(=O)[C@@]1(Cc2ccc(F)cc2)[C@H]2c3cc(C(=O)N(C)C)n(Cc4c(CO)[nH]cc(C)c4=O)c3C[C@H]2CN1C(=O)c1ccccc1 | 0.569 | 0.266 (inactive) | 0.26 | 0.224 | 0.866 | 0.816 | 1.41 | -0.279 | 0.146 | -0.189
10 | O=C1C2C=CC(C(O)c3cc(C(F)(F)F)cc(C(F)(F)F)c3)N(Nc3ccccc3F)C2C(=O)N1c1ccccc1 (stereo not given) | 1.01 | -0.147 (inactive) | 0.114 | -0.0005 | 0.752 | 2.86 | 1.06 | 1.01 | -0.217 | 0.443
11 | CCOC(=O)C1=CC[C@@H](c2ccccc2)N(S(=O)(=O)c2ccc(C)cc2)[C@H]1C=Cc1ccccc1 | 0.725 | 0.206 (inactive) | 0.0372 | -0.0569 | 0.707 | 1.03 | 0.827 | 0.602 | -0.19 | 0.81
